Results reported in ChEMBL document CHEMBL1961873, “Compounds: GSK PKIS; Assays: Nanosyn kinase panel” (2012).

Tests used:
[1] = molecular target: T1, 3-phosphoinositide-dependent protein kinase 1 (Homo sapiens) (UniProt O15530); details: at 0.1 µM;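 further: values are mean inhibition of PDK1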
T1 sequence (whole entry): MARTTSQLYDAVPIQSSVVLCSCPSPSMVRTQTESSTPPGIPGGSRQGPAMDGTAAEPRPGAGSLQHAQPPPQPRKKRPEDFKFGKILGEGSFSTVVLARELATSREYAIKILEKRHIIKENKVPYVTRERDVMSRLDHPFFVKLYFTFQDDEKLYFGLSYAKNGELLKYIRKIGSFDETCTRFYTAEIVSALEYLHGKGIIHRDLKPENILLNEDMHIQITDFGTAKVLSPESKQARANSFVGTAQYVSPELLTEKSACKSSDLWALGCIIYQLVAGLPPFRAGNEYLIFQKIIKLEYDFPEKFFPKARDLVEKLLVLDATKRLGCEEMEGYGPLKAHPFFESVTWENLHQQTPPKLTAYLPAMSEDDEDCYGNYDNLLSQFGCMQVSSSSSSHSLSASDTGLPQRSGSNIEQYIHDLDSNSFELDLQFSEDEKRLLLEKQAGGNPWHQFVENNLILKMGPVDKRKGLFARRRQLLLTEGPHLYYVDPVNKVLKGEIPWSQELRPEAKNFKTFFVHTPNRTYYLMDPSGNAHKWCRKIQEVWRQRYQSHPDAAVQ

[2] = molecular target: cAMP-dependent protein kinase catalytic subunit alpha (Homo sapiens) (UniProt P17612); details: at 0.1 µM
[3] = molecular target: cAMP-dependent protein kinase catalytic subunit alpha (Homo sapiens) (UniProt P17612); details: at 1 µM
[4] = molecular target: Protein kinase C alpha type (Homo sapiens) (UniProt P17252); details: at 0.1 µM
[5] = molecular target: Protein kinase C alpha type (Homo sapiens) (UniProt P17252); details: at 1 µM
[6] = molecular target: Protein kinase C beta type (Homo sapiens) (UniProt P05771); details: at 0.1 µM
[7] = molecular target: Protein kinase C beta type (Homo sapiens) (UniProt P05771); details: at 1 µM
[8] = molecular target: Protein kinase C eta type (Homo sapiens) (UniProt P24723); details: at 0.1 µM
[9] = molecular target: Protein kinase C eta type (Homo sapiens) (UniProt P24723); details: at 1 µM
[10] = molecular target: Protein kinase C gamma type (Homo sapiens) (UniProt P05129); details: at 0.1 µM
[11] = molecular target: Protein kinase C gamma type (Homo sapiens) (UniProt P05129); details: at 1 µM
[12] = molecular target: T2, Protein kinase C iota type (Homo sapiens) (UniProt P41743); details: at 0.1 µM
T2 sequence (whole entry): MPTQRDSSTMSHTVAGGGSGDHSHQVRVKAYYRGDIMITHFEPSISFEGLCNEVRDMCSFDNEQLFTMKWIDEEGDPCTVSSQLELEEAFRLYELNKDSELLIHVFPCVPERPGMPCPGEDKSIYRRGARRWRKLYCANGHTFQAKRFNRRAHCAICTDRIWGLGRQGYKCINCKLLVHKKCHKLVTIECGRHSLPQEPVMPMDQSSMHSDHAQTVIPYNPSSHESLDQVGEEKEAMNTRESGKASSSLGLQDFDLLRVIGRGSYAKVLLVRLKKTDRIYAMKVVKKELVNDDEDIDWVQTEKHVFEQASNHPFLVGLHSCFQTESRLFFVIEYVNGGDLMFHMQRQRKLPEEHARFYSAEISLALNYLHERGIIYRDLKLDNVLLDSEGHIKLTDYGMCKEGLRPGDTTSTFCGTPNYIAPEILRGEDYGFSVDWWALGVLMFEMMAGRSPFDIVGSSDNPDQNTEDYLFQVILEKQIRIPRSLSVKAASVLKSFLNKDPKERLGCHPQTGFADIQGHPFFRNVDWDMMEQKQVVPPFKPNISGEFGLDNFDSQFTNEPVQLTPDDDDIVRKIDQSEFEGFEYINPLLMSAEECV

[13] = molecular target: T2, Protein kinase C iota type (Homo sapiens); details: at 1 µM
[14] = molecular target: Protein kinase C theta type (Homo sapiens) (UniProt Q04759); details: at 0.1 µM
[15] = molecular target: Protein kinase C theta type (Homo sapiens) (UniProt Q04759); details: at 1 µM
[16] = molecular target: Protein kinase C beta type (Homo sapiens) (UniProt P05771); details: at 0.1 µM; remark: listed apart in the source
[17] = molecular target: Protein kinase C beta type (Homo sapiens) (UniProt P05771); details: at 1 µM; remark: listed apart in the source
[18] = molecular target: T3, Serine/threonine-protein kinase D1 (Homo sapiens) (UniProt Q15139); details: at 0.1 µM
T3 sequence (whole entry): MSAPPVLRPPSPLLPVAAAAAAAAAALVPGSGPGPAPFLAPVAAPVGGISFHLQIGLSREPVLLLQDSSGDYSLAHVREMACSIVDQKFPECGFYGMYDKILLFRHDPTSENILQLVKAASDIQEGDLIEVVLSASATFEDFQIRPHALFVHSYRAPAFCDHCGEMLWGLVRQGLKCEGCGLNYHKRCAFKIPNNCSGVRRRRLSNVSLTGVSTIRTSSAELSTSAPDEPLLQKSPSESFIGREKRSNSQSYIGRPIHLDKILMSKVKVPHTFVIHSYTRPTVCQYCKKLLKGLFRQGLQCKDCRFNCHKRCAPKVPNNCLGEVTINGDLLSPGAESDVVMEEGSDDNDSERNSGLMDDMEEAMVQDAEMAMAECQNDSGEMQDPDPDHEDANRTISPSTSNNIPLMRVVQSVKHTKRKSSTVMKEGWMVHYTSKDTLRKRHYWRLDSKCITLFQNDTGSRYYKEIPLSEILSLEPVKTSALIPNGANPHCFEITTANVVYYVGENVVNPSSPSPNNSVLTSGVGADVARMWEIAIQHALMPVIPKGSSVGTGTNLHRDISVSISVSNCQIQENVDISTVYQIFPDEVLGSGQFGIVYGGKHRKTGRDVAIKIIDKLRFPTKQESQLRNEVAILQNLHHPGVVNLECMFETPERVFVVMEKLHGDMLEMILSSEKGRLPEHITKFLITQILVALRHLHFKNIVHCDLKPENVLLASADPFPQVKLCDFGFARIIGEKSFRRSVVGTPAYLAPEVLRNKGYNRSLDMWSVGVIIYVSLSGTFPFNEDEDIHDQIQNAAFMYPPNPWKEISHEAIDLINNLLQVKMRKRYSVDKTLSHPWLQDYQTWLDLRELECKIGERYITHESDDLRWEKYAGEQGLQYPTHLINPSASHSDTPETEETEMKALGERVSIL

[19] = molecular target: T3, Serine/threonine-protein kinase D1 (Homo sapiens); details: at 1 µM
[20] = molecular target: T4, Serine/threonine-protein kinase D2 (Homo sapiens) (UniProt Q9BZL6); details: at 0.1 µM;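 further: reported percent inhibition values are means, part of the GSK PKIS kinase panel screen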
T4 sequence (whole entry): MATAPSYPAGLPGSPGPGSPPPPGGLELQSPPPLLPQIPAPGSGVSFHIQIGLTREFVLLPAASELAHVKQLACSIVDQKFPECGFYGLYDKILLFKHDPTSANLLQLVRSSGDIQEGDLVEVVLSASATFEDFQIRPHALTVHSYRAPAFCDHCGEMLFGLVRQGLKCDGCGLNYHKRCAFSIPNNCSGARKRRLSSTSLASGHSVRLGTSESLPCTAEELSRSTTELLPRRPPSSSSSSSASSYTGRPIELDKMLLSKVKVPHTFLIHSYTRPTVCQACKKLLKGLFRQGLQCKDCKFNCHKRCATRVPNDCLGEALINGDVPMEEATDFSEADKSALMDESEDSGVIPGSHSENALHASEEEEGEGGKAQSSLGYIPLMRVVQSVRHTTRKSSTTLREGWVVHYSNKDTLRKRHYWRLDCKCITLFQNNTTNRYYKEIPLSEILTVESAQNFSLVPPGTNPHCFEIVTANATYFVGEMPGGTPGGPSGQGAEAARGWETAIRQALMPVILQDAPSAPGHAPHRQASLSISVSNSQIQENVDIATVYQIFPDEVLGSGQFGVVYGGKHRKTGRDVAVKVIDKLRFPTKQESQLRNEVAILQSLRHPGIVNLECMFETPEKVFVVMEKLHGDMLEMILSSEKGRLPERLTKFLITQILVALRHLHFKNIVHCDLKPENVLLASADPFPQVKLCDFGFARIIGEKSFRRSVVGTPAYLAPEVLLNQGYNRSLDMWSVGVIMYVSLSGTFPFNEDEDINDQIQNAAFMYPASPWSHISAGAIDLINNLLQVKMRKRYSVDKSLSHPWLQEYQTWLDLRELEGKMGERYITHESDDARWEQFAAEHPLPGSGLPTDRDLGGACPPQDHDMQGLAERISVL

Chain of Protein kinase C eta type (Homo sapiens) (P24723 whole entry): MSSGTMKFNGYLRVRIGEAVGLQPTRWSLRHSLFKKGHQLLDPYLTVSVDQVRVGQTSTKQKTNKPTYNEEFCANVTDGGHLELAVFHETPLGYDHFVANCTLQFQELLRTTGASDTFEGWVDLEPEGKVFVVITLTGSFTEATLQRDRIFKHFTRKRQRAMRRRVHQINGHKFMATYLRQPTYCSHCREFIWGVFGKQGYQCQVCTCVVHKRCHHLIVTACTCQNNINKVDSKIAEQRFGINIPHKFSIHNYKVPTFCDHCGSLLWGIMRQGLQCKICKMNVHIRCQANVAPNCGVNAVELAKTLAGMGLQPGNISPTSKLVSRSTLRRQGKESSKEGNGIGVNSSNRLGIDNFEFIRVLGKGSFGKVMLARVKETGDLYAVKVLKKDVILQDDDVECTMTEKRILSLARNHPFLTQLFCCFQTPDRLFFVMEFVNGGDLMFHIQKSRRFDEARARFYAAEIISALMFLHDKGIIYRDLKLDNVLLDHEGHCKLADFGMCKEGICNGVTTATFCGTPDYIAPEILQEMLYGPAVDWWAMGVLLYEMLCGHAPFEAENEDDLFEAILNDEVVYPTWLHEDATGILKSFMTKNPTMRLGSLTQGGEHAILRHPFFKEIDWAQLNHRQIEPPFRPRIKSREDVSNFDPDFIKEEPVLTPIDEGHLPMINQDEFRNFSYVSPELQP
Chain of Protein kinase C theta type (Homo sapiens) (Q04759 whole entry, looked up): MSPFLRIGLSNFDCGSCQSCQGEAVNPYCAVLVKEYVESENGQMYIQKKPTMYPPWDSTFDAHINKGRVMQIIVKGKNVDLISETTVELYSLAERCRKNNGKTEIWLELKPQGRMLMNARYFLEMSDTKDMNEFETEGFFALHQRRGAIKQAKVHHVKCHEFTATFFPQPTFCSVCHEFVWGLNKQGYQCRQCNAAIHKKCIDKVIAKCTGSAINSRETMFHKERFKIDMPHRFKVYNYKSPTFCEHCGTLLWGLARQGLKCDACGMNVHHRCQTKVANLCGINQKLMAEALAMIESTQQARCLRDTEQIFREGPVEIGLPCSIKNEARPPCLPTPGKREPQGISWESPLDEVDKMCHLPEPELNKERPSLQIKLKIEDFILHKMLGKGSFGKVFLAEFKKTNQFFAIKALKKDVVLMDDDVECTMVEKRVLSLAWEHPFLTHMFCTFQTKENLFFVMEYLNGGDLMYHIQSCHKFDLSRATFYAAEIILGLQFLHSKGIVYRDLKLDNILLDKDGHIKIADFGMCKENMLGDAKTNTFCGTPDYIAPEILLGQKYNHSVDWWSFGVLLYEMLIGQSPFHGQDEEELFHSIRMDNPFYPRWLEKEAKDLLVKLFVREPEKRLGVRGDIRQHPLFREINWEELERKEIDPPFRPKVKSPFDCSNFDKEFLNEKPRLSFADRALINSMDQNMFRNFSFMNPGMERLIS
Chain of Protein kinase C beta type (Homo sapiens) (P05771 2-671 limits assumed): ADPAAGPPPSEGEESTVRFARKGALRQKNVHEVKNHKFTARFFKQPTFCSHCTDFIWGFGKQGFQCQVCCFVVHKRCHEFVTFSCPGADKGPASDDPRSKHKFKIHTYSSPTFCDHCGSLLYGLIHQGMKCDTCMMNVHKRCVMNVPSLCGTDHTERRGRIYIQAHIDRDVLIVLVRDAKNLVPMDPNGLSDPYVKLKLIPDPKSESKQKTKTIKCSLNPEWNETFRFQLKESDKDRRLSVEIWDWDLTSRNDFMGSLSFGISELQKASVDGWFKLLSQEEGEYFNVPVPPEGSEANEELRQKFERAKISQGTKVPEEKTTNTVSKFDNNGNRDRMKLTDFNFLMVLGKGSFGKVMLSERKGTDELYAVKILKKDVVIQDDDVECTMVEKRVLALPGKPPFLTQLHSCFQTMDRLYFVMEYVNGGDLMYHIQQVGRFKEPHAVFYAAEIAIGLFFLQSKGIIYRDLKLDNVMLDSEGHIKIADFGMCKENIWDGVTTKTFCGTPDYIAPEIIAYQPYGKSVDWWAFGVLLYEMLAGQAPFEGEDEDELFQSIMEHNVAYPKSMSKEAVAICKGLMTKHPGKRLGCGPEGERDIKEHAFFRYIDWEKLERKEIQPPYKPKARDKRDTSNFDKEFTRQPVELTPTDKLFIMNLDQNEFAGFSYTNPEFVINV

| SMILES | inhibition [1] [%] | inhibition [2] [%] | inhibition [3] [%] | inhibition [4] [%] | inhibition [5] [%] | inhibition [6] [%] | inhibition [7] [%] | inhibition [8] [%] | inhibition [9] [%] | inhibition [10] [%] | inhibition [11] [%] | inhibition [12] [%] | inhibition [13] [%] | inhibition [14] [%] | inhibition [15] [%] | inhibition [16] [%] | inhibition [17] [%] | inhibition [18] [%] | inhibition [19] [%] | inhibition [20] [%] |
| --- | --- | --- | --- | --- | --- | --- | --- | --- | --- | --- | --- | --- | --- | --- | --- | --- | --- | --- | --- | --- |
| NS(=O)(=O)c1ccc(Nc2cc(-c3ccc(O)c(F)c3)n[nH]2)cc1 | -2.08 | -2.2 | -0.83 | -0.97 | 0.4 | -0.01 | 0.79 | -3.29 | -5.2 | -3.75 | -0.85 | -0.61 | 0.05 | -1.75 | -1.1 | -0.96 | 0.72 | -1.96 | 4.59 | -2.32 |
| COc1cccc(-n2cnc3c(N/N=C/c4ccncc4)ncnc32)c1 | 0.77 | -1.92 | 0.18 | -2.58 | -3.28 | 3.24 | 5.82 | 3.47 | 0.69 | 0.93 | 3.14 | 0.58 | -0.97 | 0.62 | 4.42 | 2.34 | 2.1 | -2.1 | -5.45 | -4.34 |
| CCC(=O)Nc1ccc(C)c(-c2ccc(C(=O)NCC3CC3)cc2)c1 | 2.1 | 2.1 | 1.49 | -0.25 | 0.8 | 0.07 | -0.89 | 5.65 | 3.46 | 0.1 | 2.13 | 0.11 | 0.41 | 1.23 | 1.92 | 0.61 | 1.48 | 2.88 | 2.86 | 1.86 |
| Clc1ccc(CNc2nccc(-c3cnn4ncccc34)n2)cc1 | 2.08 | 0.38 | 1.31 | 0.92 | 4.19 | 0.26 | 1.03 | 2.3 | 7.54 | 0.4 | 4.31 | -0.38 | -1.34 | 1.01 | 1.73 | 0.21 | 0.83 | 1.24 | 4.11 | 1.12 |
| COc1cc2ncn(-c3cc(OCc4cccs4)c(C(N)=O)s3)c2cc1OC | 3.07 | -0.85 | -2.23 | -2.88 | -2.59 | 5.39 | 8.77 | 4.49 | 4.09 | 4.75 | 6.19 | 2.66 | 0.01 | 1.98 | 6.01 | 2.61 | 4.99 | -0.16 | -1.53 | -1.61 |
| CNC(=O)c1cncc(/C=C/c2c(C)cccc2C)c1 | 2.19 | -2.91 | -3.45 | -2.57 | -1.89 | 1.56 | -0.29 | 3.75 | 1.62 | -0.51 | 0.78 | -1.41 | -1.56 | -0.68 | 0.76 | -0.12 | 1.01 | -2.84 | -2.47 | -2.56 |
